Laboratory results from PubChem BioAssay AID371 (SRMLSC, 2006).
In all, about 3,300 compounds went through this assay and about 280 (8.5%) were called active. The sample holds actives, similar compounds and a random draw of the others, so the mix is not that of the screen.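 How the source made its calls: active means mean growth inhibition over the two runs of 50% or more; inactive means mean growth inhibition under 50%.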

Experiment: A549 NSCLC cell proliferation inhibitors – ATP luminescence, human non-small cell lung line, primary screen (AID 371);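 further: compound exposure lasted 72 h before the ATP read; 0% = untreated cell signal and 100% = no luminescence left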
Settings: at 10 µM, active compounds read high
With `COc1ccccc1-c1cc(-c2cc(Cl)ccc2O)n[nH]1` the growth inhibition was 15% (inactive). For `Cc1sc(-n2c(C)ccc2C)c(C#N)c1C`, the growth inhibition was -0.27% (inactive). For `Cc1cccc(-n2ncc3c(NCCN4CCOCC4)ncnc32)c1`, the growth inhibition was 4.3% (inactive). In the case of `O=C1C2ON(c3ccccc3)C(c3cccnc3)C2C(=O)N1c1ccccc1` (centres undefined), the growth inhibition is reported as -1.13% (inactive). With `Clc1ccc2[nH]c3c(NCCCN4CCOCC4)ncnc3c2c1` the growth inhibition was 89.9% (active). With `C=C(C)CN1CCN(c2c(CCC#N)c(C)c(C#N)c3nc4ccccc4n23)CC1` the growth inhibition was 25.9% (inactive). For `Cc1cccc(-c2nc(C#N)c(NC3CCCCC3)o2)c1`, the growth inhibition was 34.3% (inactive). In the case of `COc1cccc(COc2nc3c(c(=O)n(C)c(=O)n3C)n2C)c1`, the growth inhibition is reported as 29.5% (inactive). With `Fc1ccc2[nH]c3c(N4CCN(c5ccccc5)CC4)ncnc3c2c1` the growth inhibition was 90.1% (active). For `CCOc1ccc(S(=O)(=O)N(C)CCO)cc1-c1nc2c(C(C)(C)C)nn(C)c2c(=O)[nH]1`, the growth inhibition was 22% (inactive). For `CCOC(=O)c1c(C)[nH]c(/C(C)=N/O)c1C`, the growth inhibition was 12.8% (inactive). For `CC(C)COC(=O)CCNc1n[nH]c(=O)[nH]c1=O`, the growth inhibition was 2.08% (inactive). In the case of `CCCC(=O)Nc1nn(CCC)c2nc3ccccc3cc12`, the growth inhibition is reported as -8.01% (inactive). For `Clc1ccc(COc2ccccn2)c(Cl)c1`, the growth inhibition was 1.66% (inactive). In the case of `Cn1c(OCc2ccco2)nc2c1c(=O)n(Cc1ccc(Cl)c(Cl)c1)c(=O)n2C`, the growth inhibition is reported as 59% (active). In the case of `Cc1ccc(-n2c(SCC(=O)NCc3ccco3)nc3nc4c(cc3c2=O)COC(C)(C)C4)cc1`, the growth inhibition is reported as 7.55% (inactive). For `COc1cc(C2C(C(C)=O)=C(O)C(=O)N2c2ccc(Br)cn2)ccc1O` (centres undefined), the growth inhibition was 3.52% (inactive). For `CCCOc1ccc(C(C)=O)cc1CSCCC#N`, the growth inhibition was 8.19% (inactive). In the case of `Cc1nc2ccccn2c(=O)c1CCN1CCC(C(=O)c2ccc(F)cc2)CC1`, the growth inhibition is reported as 6.06% (inactive). With `CC(CN1c2ccccc2Sc2ccccc21)N(C)C` (centres undefined) the growth inhibition was 25.9% (inactive). For `Cc1nnc2n(Cc3ccccc3)c(=O)c3c4c(sc3n12)COC(C(C)C)C4` (centres undefined), the growth inhibition was 72.3% (active). In the case of `COC(=O)CSc1nc(-c2cccs2)ccc1C#N`, the growth inhibition is reported as 14.7% (inactive). With `Cc1nc2c(o1)CCc1ccccc1C2O` (centres undefined) the growth inhibition was 0.13% (inactive). With `CSc1ccc2c(c1)N(CCC1CCCCN1C)c1ccccc1S2` (centres undefined) the growth inhibition was 93.4% (active). For `Cc1nnc(N2CCCCC2)c2ccccc12`, the growth inhibition was 8.14% (inactive). For `N#CCSc1nc2c(c(=O)n1Cc1ccco1)C1(CCCC1)Cc1ccccc1-2`, the growth inhibition was 30.2% (inactive). For `CN=c1sc2ccccc2n1CC(O)COCc1ccco1` (centres undefined), the growth inhibition was -6.68% (inactive). For `COC(=O)CN1C2(C#N)CCCCC2CC2CCCCC21C#N` (centres undefined), the growth inhibition was 5.83% (inactive). With `CN(C)CC(O)COc1ccc(-c2ccc(C#N)cc2)cc1` (centres undefined) the growth inhibition was 64.2% (active).
